The values below come from PubChem BioAssay (EPA / NIEHS).

Calls of active or inactive are those of the source. How the source made its calls: active means hit-call score of the fitted dose curve at least 0.9, where 1 is the maximum; inactive means score below 0.9.

One may read the AC50 as the midpoint of the concentration-response curve, whichever way the signal moves.

Experiment [1] in a line: APR_HepG2_CellCycleArrest_24hr: Apredica 24-hour HepG2 Assay for Cell Cycle Arrest (AID 2282905).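 Further: cell cycle arrest scored as ratio of 2N to 4N nuclear DNA content.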 To be noted: imaging, actives raise or lower the signal. The method in brief: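 Cell cycle arrest is scored from nuclear DNA content measured by high-content imaging of Hoechst 33342-stained HepG2 cells following 24-hour treatment at ten concentrations up to 200 uM, with DMSO as baseline.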

Experiment [2] is described as follows: APR_HepG2_NuclearSize_24hr: Apredica 24-hour HepG2 Assay for Nuclear Size (AID 2282907). As to conditions: high-content imaging, actives raise or lower the signal. The method in brief: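 Compounds in DMSO (final 0.5%) were added to human HepG2 hepatoma cells at ten concentrations up to 200 uM for 24 hr. Fixed nuclei were stained with Hoechst 33342, and nuclear diameter was quantified from automated images.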

A short description of experiment [3]: APR_HepG2_CellLoss_24hr: Apredica 24-hour HepG2 Assay for Cell Loss (AID 2282908). To be noted: high-content imaging. The method in brief: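 Cell number is quantified by fluorescence imaging of Hoechst 33342-stained nuclei following dosing at 0.39–200 uM in 0.5% DMSO. Curves are fitted in both directions from the DMSO baseline.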
The nature of experiment [4]: APR_HepG2_MicrotubuleCSK_24hr: Apredica 24-hour HepG2 Assay for Microtubule CSK Stabilty (AID 2282909). As to conditions: HepG2 microtubule cytoskeleton imaging, actives raise or lower the signal. The method in brief: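 Steps: dose HepG2 for 24 h (0.39–200 uM, 0.5% DMSO); fix 30 min in 3.7% formaldehyde at room temperature; permeabilize; stain alpha-tubulin 60 min; image microtubule cytoskeleton at 20x. Signal change fitted in both directions relative to DMSO.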

The nature of experiment [5]: APR_HepG2_MitoticArrest_24hr: Apredica 24-hour HepG2 Assay for Mitotic Arrest (AID 2282910). To be noted: high-content imaging, actives raise or lower the signal. The method in brief:
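Compounds are dosed onto HepG2 cells across ten concentrations up to 200 uM for 24 hr. Cells are then fixed in 3.7% formaldehyde, permeabilised, and labelled for phospho-histone H3 and nuclei; images are scored by cell cycle analysis and fitted bidirectionally relative to DMSO.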

A short description of experiment [6]: APR_HepG2_MitoMembPot_24hr: Apredica 24-hour HepG2 Assay for Mitochondrial Membrane Potential (AID 2282911). As to conditions: imaging, actives raise or lower the signal. The method in brief:
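Human hepatoma HepG2 cultures received ten compound concentrations up to 200 uM for 24 hr. Membrane-potential dye signal, captured by automated fluorescence microscopy, was scored for gain or loss against DMSO controls.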

Experiment [7] in a line: APR_HepG2_MitoMass_24hr: Apredica 24-hour HepG2 Assay for Mitochondrial Mass (AID 2282912). To be noted: high-content imaging, actives raise or lower the signal. The method in brief: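 The liver line HepG2 was dosed in duplicate across a 0.39–200 uM series, with final DMSO held at 0.5% v/v, and harvested at 24 hr. High-content imaging measured mitochondrial dye staining.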

Experiment [8] can be described thus: APR_HepG2_p53Act_24hr: Apredica 24-hour HepG2 Assay for p53 Activation (AID 2282913).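 Further: p53 protein immunofluorescence averaged per cell in HepG2 with Hoechst nuclei.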 As to conditions: high-content imaging, actives raise or lower the signal. The method in brief:
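Automated fluorescence imaging quantifies p53 immunostaining in HepG2 cells after a 24 hr exposure (0.39–200 uM, duplicate, 0.5% DMSO). Nuclei are located by Hoechst 33342 staining.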

Experiment [9] in a line: APR_HepG2_CellCycleArrest_72hr: Apredica 72-hour HepG2 Assay for Cell Cycle Arrest (AID 2282914). To be noted: high-content imaging, actives raise or lower the signal. The gist of the method: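 Cell cycle arrest in HepG2 was scored from nuclear DNA content after 72 hr compound treatment (0.39–200 uM). Activity, either gain or loss, was fitted against the DMSO baseline.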

Experiment [10] is described as follows: APR_HepG2_CellLoss_72hr: Apredica 72-hour HepG2 Assay for Cell Loss (AID 2282915). As to conditions: high-content imaging. The method in brief: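 Cell number comes from Hoechst 33342-labelled nuclei, imaged at 20x after 3.7% formaldehyde fixation. Dosing was 0.39–200 uM, ten concentrations in duplicate, 0.5% DMSO final, for 72 h. Bidirectional fit relative to DMSO baseline.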

Experiment [11] is described as follows: APR_HepG2_P-H2AX_72hr: Apredica 72-hour HepG2 Assay for H2AX Phosphorylation (AID 2282916).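 Further: phospho-histone H2A.x immunostain intensity per cell marking DNA damage.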 As to conditions: imaging, actives raise or lower the signal. The gist of the method:
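Following 72 hr treatment with 0.39–200 uM compound, HepG2 cells were formaldehyde-fixed, permeabilized and stained for phospho-H2A.x; signal was measured by high-content imaging and fitted bidirectionally against DMSO controls.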

Experiment [12] in a line: APR_HepG2_MitoMembPot_72hr: Apredica 72-hour HepG2 Assay for Mitochondrial Membrane Potential (AID 2282917). As to conditions: imaging, actives raise or lower the signal. The method in brief: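 Membrane potential read by MitoTracker Red CMXRos (250 nM, 30 min, pre-fixation) fluorescence imaging of HepG2 after 72 hr exposure. Ten concentrations, 0.39–200 uM, duplicate wells, 0.5% DMSO; fitted in both directions against DMSO baseline.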

Experiment [13] can be described thus: APR_HepG2_MitoticArrest_72hr: Apredica 72-hour HepG2 Assay for Mitotic Arrest (AID 2282918). As to conditions: high-content imaging, actives raise or lower the signal. The gist of the method: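 Mitotic arrest in HepG2 is scored from phospho-histone H3 staining after 72 hr dosing across 0.39–200 uM, with DMSO at 0.5% v/v. Nuclei are identified by Hoechst 33342 and fluorescence intensity is quantified per cell.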

Experiment [14] is described as follows: APR_HepG2_MicrotubuleCSK_72hr: Apredica 72-hour HepG2 Assay for Microtubule CSK Stabilty (AID 2282919). To be noted: HepG2 microtubule cytoskeleton, high-content imaging, actives raise or lower the signal. The method in brief: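 Read-out is tubulin fluorescence intensity from high-content imaging of HepG2 cells, with nuclei identified by Hoechst 33342. Treatment lasts 72 h at 0.39–200 uM, and curves are fitted bidirectionally against the DMSO negative control.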

The nature of experiment [15]: APR_HepG2_P-H2AX_24hr: Apredica 24-hour HepG2 Assay for H2AX Phosphorylation (AID 2282920). To be noted: high-content imaging, actives raise or lower the signal. The gist of the method: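 Signal comes from a FITC-labeled secondary detecting phospho-histone H2A.x in fixed HepG2 cells, quantified by automated imaging at 20x. Dosing ran 24 hr across 0.39–200 uM with 0.5% v/v DMSO.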

A short description of experiment [16]: APR_HepG2_StressKinase_72hr: Apredica 72-hour HepG2 Assay for Stress Kinase (AID 2282921). As to conditions: HepG2 stress kinase (phospho-c-Jun) imaging, actives raise or lower the signal. The gist of the method:
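Fluorescence intensity of Cy3-tagged anti-phospho-c-Jun antibody, quantified per cell from Hoechst-defined nuclei across six images per well, served as the read-out following 72 h exposure (0.39–200 uM, 0.5% v/v DMSO).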

The nature of experiment [17]: APR_HepG2_StressKinase_24hr: Apredica 24-hour HepG2 Assay for Stress Kinase (AID 2282922). As to conditions: HepG2 stress kinase (phospho-c-Jun) imaging, actives raise or lower the signal. The gist of the method:
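HepG2, 24 hr dosing, 0.39–200 uM in duplicate, 0.5% DMSO; formaldehyde fix (3.7%), 0.5% Triton X-100; anti-phospho-c-Jun + Cy3 secondary, Hoechst counterstain; ArrayScan imaging; bidirectional curve fit vs DMSO baseline.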

The nature of experiment [18]: APR_HepG2_p53Act_72hr: Apredica 72-hour HepG2 Assay for p53 Activation (AID 2282923).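 Further: average cellular p53 protein immunofluorescence intensity in HepG2 cells.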 As to conditions: high-content imaging, actives raise or lower the signal. The method in brief: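 HepG2 monolayers receive test compounds in duplicate at ten concentrations (0.39 through 200 uM) for 72 hr. They are then formaldehyde-fixed, antibody-labelled for p53, Hoechst-stained and imaged, with activity fitted bidirectionally versus DMSO.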

Experiment [19] can be described thus: APR_HepG2_MitoMass_72hr: Apredica 72-hour HepG2 Assay for Mitochondrial Mass (AID 2282924).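 Further: MitoTracker Red CMXRos stain intensity per cell imaged as mitochondrial mass.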 As to conditions: high-content imaging, actives raise or lower the signal. The method in brief: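 HepG2, 72 hr cmpd, 10 conc 0.39–200 uM in dup, DMSO 0.5% v/v. MitoTracker Red CMXRos 250 nM 30 min pre-fix; formaldehyde 3.7% fix 30 min RT. HCS imaging, gain/loss fit vs DMSO.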

Experiment [20] is described as follows: APR_HepG2_NuclearSize_72hr: Apredica 72-hour HepG2 Assay for Nuclear Size (AID 2282925). As to conditions: high-content imaging, actives raise or lower the signal. The gist of the method:
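HepG2; cpd 0.39–200 uM, 10 conc, duplicate; 72 h; DMSO 0.5% v/v; fix 3.7% formaldehyde 30 min RT; Triton permeabilization; Hoechst 2 ug/mL; HCS imaging 20x; nuclear diameter; gain/loss fit vs DMSO.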

For `Oc1ccc2ccccc2c1`, the call in experiment [1], in [2], in [3], in experiment [4], in experiment [5] and in experiment [6] was inactive. The call in [7], in experiment [8], in experiment [9], in experiment [10], in [11] and in experiment [12] was inactive. The compound was classed as inactive in experiment [13], in [14], in [15], in experiment [16], in experiment [17] and in experiment [18]. The result in experiment [19] and in experiment [20] was inactive.
Regarding `O=C(O)c1ccccc1-n1cc(C(=O)O)c(=O)c2cc(Nc3c(F)cc(F)cc3Cl)c(Cl)cc21`, the compound was called inactive in [1], in experiment [2], in [3], in [4], in experiment [5] and in experiment [6]. Further, the compound was classed as inactive in [7], in [8], in [9], in [10], in experiment [11] and in experiment [12]. In addition, the compound was called inactive in experiment [13], in [14], in [15], in [16], in [17] and in [18]. Further, the outcome in experiment [19] and in experiment [20] was inactive.
As for `CCCCCCCCCCCCO`, the compound was called inactive in [1], in [2], in experiment [3], in experiment [4], in [5] and in experiment [6]. Further, the outcome in experiment [7], in experiment [8], in [9], in experiment [10], in experiment [11] and in experiment [12] was inactive. The compound was classed as inactive in experiment [13], in experiment [14], in experiment [15], in [17], in experiment [18] and in [20]. Moreover, in [19], the AC50 was 119 µM (active).
In the case of `CO[C@H]1/C=C/O[C@@]2(C)Oc3c(C)c(O)c4c(O)c(c(/C=N/N5CCN(C)CC5)c(O)c4c3C2=O)NC(=O)/C(C)=C\C=C\[C@H](C)[C@H](O)[C@@H](C)[C@@H](O)[C@@H](C)[C@H](OC(C)=O)[C@@H]1C`, the outcome in experiment [1], in [2], in experiment [3], in experiment [4], in experiment [5] and in experiment [6] was inactive. Besides, the result in experiment [7], in [8], in experiment [9], in [11], in experiment [12] and in experiment [14] was inactive. The call in experiment [15], in experiment [16], in [17], in experiment [18], in experiment [19] and in experiment [20] was inactive. Besides, the values for the AC50 in [10] and in [13] were 45.2 µM (active) and 46.2 µM (active), respectively.
Consider `Cc1cn([C@H]2C[C@H](N=[N+]=[N-])[C@@H](CO)O2)c(=O)[nH]c1=O`, for which the result in experiment [1], in experiment [2], in [3], in [4], in [5] and in [6] was inactive. The compound was called inactive in experiment [7], in [8], in experiment [10], in experiment [11], in experiment [12] and in experiment [14]. For the same compound, the compound was classed as inactive in [15], in [16], in experiment [17], in experiment [18], in [19] and in [20]. The AC50 in experiment [9] is 46.3 µM (active).
Turning to `OCCO`, the compound was classed as inactive in experiment [1], in [2], in experiment [3], in [4], in [5] and in [6]. Moreover, the outcome in experiment [7], in experiment [8], in [9], in experiment [10], in experiment [11] and in experiment [12] was inactive. Besides, the compound was classed as inactive in [13], in [14], in experiment [15], in [17], in experiment [18] and in [19]. In addition, the compound was classed as inactive in experiment [20].
